A short description of test [1]: Her2 expression decrease, cell viability multiplex – SKBR3 breast tumor cells, AlphaScreen, ATP viability, primary screen (AID 461;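 active = Her2 level under about 52% in both replicate screens, with viability over 70% of control, limit read from the data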;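 as to Her2 level: lower value means less Her2 protein in the cells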;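 as to viability: percent of carrier control wells set as 100% viability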). To be noted: SKBR3 Her2 protein level, 18-24 h, measured here: SKBR3 viability, ATP luminescence, at 10 µM. Background: Alpha assays give light when donor and acceptor beads are brought close together.
The target of test [2] is Receptor tyrosine-protein kinase erbB-2 (Homo sapiens) (UniProt P04626). The description is as above. The note with it: 18-24 h, at 10 µM, stronger effect = lower value.
Test [3] is described as follows: reduced viability of SK-BR-3 breast cancer cells – cell-based, 24 h, human, pilot screen (AID 572;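 active = viability at or below 10% of carrier control in both of two separate runs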;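 also: compound exposure lasted between 18 and 24 h rather than exactly 24 h; 100% = carrier-treated control wells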). To be noted: SK-BR-3 viability, CellTiter-Glo luminescence, at 10 µM, stronger effect = lower value. (In general: In ATP-based viability assays light output follows the ATP content of the culture.)
Test [4] can be described thus: HUVEC growth inhibition – cell-based, human, primary screen (AID 575;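 active = viability at or below 30% in both replicate assays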;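 also: 100% = median of untreated cell wells with 0.1% DMSO on each plate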). To be noted: HUVEC proliferation, CellTiter-Glo luminescence, 72 h; at 10 µM; stronger effect = lower value.
Test [5] can be described thus: H69AR cell proliferation blockers – human, duplicate replicates, primary screen (AID 580;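 active = viability at or under a set limit in both replicates, limit being median viability minus 3 SD, cut at about 48% in these data, passing the limit was not always enough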;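 also: 100% = mean luminescence of untreated wells and 0% = no signal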). To be noted: H69AR lung tumor cells viability, ATP luminescence, 72 h; at 10 µM; stronger effect = lower value.
Test [6] can be described thus: MRP1 drug-resistance reversers in H69AR cells – cell-based, doxorubicin co-treatment, pilot screen (AID 601;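 active = viability loss from added drug above about 55%, and viability with drug at most 40%, in both replicates, limit read from the data, passing the limit was not always enough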). The note with it: CellTiter-Glo, 72 h, at 10 µM; for differential viability (reversal): stronger effect = higher value.
Test [7] can be described thus: yeast transport mutant growth inhibition pilot in 384-well plates, post-Golgi transport modulator project (AID 636; in the data active = inhibition above about 31%). The note with it: absorbance 615 nm, about 18 h, stronger effect = higher value.
The nature of test [8]: growth suppression of yeast trafficking mutant, preliminary HTS, modulators of trafficking downstream of Golgi apparatus project, 1536-format plate, OD 615 nm (AID 637; in the data active = inhibition above about 30%). To be noted: yeast transport mutant growth, absorbance 615 nm, 18 h; stronger effect = higher value.
Test [9] can be described thus: S. cerevisiae growth inhibition in permissive medium (OD615), pilot counter-assay for S. cerevisiae lifespan shortening project, permissive growth control (AID 705;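 active = growth inhibition above 25% in both replicates, a cutoff set 3 SD above the mean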). To be noted: OD615, 24 h, at 10 µM, stronger effect = higher value.
Test [10] in a line: S. cerevisiae growth inhibition in restrictive medium, OD615, pilot screen, restrictive growth control, yeast lifespan reduction project (AID 706;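 active = growth inhibition above a set limit, 3 SD over mean compound inhibition, in both replicates, cut at about 43% in these data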;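 also: modified DeaD lifespan yeast strain shifted to restrictive glucose medium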). The note with it: OD615, 48 h, at 10 µM, stronger effect = higher value.
Test [11] in a line: doxorubicin toxicity protection in MRP-1 cells – H69AR cells, CellTiter-Glo, duplicate, MRP-1 activator project, pilot screen (AID 807;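 active = viability increase at or above a cutoff of the median across tested compounds plus 3 SD, cut at about 8.5% in these data, passing the limit was not always enough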;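 also: compound pretreatment 18-22 h then 72 h combined with doxorubicin; 0% = doxorubicin alone and 100% = vehicle without doxorubicin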). The note with it: H69AR viability with doxorubicin, CellTiter-Glo luminescence; at 10 µM; stronger effect = higher value.
Test [12] is described as follows: viability of HCT116 without oncogenic beta-catenin – human colon tumor cells, pilot screen (AID 823;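 active = cell viability at or below a set limit in both duplicate runs, the limit being the all-compound median minus 4 SD, cut at about 23% in these data, passing the limit was not always enough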;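 also: 0% = wells killed by 20 µM Hyamine and 100% = untreated DMSO cell wells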). The note with it: HCT116 beta-catenin knockout viability, CellTiter-Glo, 60 h; at 10 µM; stronger effect = lower value.
The nature of test [13]: viability of PTEN-null HCT116 cells – cell-based, HCT116 clonal line, CellTiter-Glo, pilot screen (AID 824;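 active = viability at or below 27.92% in each of two runs, the all-compound median minus 4 SD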;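 also: 0% = 20 µM Hyamine control and 100% = vehicle cell control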). To be noted: HCT116 PTEN-deleted viability, 60 h, at 10 µM, stronger effect = lower value.
A short description of test [14]: RAM pathway blockade in budding yeast – dse1pr::URA3 reporter, 5-FOA selection, pilot screen (AID 869).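 Also: 0% = DMSO wells with no growth and 100% = 10 µM 1-NA-PP1 with full growth; RAM network block rescues cells from 5-FOA so hits raise OD615 growth.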 To be noted: S. cerevisiae dse1pr::URA3 5-FOA growth, OD615, 2 d; at 10 µM; stronger effect = higher value; strain carries analog-sensitive mutant Cbk1 kinase.
Test [15] can be described thus: RAM signaling pathway blockade in yeast – S. cerevisiae, Pdr1DBD-CYC8 efflux-inhibited sensitized strain, primary screen (AID 1298;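 active = RAM network inhibition above 8.4% in each of two replicates, 3 SD over the compound average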;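 also: 0% = DMSO untreated cells without growth and 100% = 10 µM 1-NA-PP1 full growth; higher means more yeast growth rescued from 5-FOA killing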). The note with it: S. cerevisiae cbk1-as DSE1-URA3 strain, 5-FOA growth OD615, 2 d; at 50 µM; stronger effect = higher value.
[16] abbreviates: H69AR cells + 2 uM doxorubicin, measured here: viability with 2 uM doxorubicin, stronger effect = lower value.
[17] abbreviates: H69AR cells, compound alone cytotoxicity.

The text below walks through data of PubChem BioAssay.

Records with an inconclusive call do not appear. Active and inactive are the calls of the source.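 The calls were made as follows, unless noted: active = inhibition over a set limit, the all-compound mean plus 3 SD, in both replicate runs; inconclusive = over that limit in just one replicate run; inactive = at or under that limit in both runs.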

What is called viability is a read-out of living cells in per cent, often relative to untreated cells. By inhibition is commonly meant the change of the read-out against control, counted positive when it falls.

Sequence of Receptor tyrosine-protein kinase erbB-2 (Homo sapiens) (P04626 whole entry, looked up): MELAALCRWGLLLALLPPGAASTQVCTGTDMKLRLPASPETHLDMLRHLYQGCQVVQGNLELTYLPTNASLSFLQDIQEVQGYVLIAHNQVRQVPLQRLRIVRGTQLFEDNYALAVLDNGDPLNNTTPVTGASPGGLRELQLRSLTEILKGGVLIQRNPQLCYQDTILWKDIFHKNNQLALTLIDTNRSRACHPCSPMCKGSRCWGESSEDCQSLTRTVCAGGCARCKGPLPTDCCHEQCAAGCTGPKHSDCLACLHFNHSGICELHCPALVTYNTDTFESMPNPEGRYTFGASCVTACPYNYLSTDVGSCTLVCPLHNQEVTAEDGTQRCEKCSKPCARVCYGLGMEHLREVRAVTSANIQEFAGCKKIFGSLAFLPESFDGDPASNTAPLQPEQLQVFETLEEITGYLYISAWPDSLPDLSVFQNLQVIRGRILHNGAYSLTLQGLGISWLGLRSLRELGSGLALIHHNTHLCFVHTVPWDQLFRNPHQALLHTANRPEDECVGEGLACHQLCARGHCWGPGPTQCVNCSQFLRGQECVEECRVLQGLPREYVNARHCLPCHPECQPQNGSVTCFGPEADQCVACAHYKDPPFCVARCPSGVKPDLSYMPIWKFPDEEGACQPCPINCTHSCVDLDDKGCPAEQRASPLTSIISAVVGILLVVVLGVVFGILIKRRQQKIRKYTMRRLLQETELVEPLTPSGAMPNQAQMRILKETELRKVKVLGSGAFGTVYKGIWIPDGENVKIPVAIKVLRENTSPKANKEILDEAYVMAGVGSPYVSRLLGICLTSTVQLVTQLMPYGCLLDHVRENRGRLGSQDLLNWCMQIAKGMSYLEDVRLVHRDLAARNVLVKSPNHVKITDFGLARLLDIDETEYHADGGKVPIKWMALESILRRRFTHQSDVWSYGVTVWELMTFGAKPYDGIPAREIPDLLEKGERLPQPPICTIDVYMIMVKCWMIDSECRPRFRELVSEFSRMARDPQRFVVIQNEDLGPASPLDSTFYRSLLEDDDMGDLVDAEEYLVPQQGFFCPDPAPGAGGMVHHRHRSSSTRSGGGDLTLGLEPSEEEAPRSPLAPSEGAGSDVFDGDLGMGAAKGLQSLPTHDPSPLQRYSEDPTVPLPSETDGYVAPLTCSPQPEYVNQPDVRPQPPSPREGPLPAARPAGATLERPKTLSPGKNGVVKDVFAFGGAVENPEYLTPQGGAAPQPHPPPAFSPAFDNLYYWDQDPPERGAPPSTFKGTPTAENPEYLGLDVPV

Take `CCOC(=O)c1ccccc1NC(=O)c1cccnc1`: the viability in [1] was 83%; in [3], 83% (inactive); in test [4] it was 94.8% (inactive); in [5], 96.1% (inactive); in [6] (setting [16]), 94.4%; in test [6] (setting [17]) it was 96.1%. Further, the viability in test [12] is 104% (inactive); in test [13], 102% (inactive). In [2], the Her2 level was 117% (inactive). In addition, the differential viability (reversal) in test [6] (H69AR cells + 2 uM doxorubicin) is 1.67% (inactive). Also, the inhibition in test [7] was 1.95% (inactive); in test [8], -4.59% (inactive); in test [14] it was 1.57% (inactive). The values for the growth inhibition in test [9] and in test [10] were -11.9% (inactive) and -21.3% (inactive), respectively. The viability increase in test [11] is 0.06% (inactive). Besides, the RAM network inhibition in test [15] is 2.22% (inactive).

For the molecule `O=C(Oc1ccc2ccc(OC(=O)N3CCOCC3)cc2c1)N1CCOCC1`, the viability is 96.5% in [1]; 96.5% (inactive) in test [3]; 108% (inactive) in [4]; 84% (inactive) in [5]; 89.5% in test [6] (setting [16]); 84% in [6] (setting [17]). Also, the viability was 92.2% (inactive) in [12] and 87.7% (inactive) in test [13]. For the same molecule, in [2], the Her2 level is 96% (inactive). The differential viability (reversal) in test [6] (H69AR cells + 2 uM doxorubicin) was -5.42% (inactive). Further, the inhibition in test [7] was -0.13% (inactive); in test [8], -2.5% (inactive); in [14], 1.12% (inactive). Besides, the growth inhibition in [9] is -14.7% (inactive); in test [10], -15.1% (inactive). The viability increase in test [11] is 1.51% (inactive). For the same molecule, in [15], the RAM network inhibition was 4.57% (inactive).

Regarding `CCN(CC)CCNC(=O)c1ccc(CS(=O)(=O)c2ccc(Br)cc2)o1`, the viability is 92.5% in [1]; 92.5% (inactive) in [3]; 100% (inactive) in test [4]; 95.9% (inactive) in test [5]; 90.1% in [6] (setting [16]); 95.9% in test [6] (setting [17]). Further, the viability was 97.1% (inactive) in test [12] and 96.5% (inactive) in [13]. Also, the Her2 level in test [2] was 110% (inactive). Further, the differential viability (reversal) in test [6] (H69AR cells + 2 uM doxorubicin) was 5.79% (inactive). For the same molecule, the inhibition in [7] was -0.26% (inactive); in test [8], 0.17% (inactive); in test [14], 0.92% (inactive). Further, the results for the growth inhibition in test [9] and in test [10] were -12.3% (inactive) and -17.7% (inactive), respectively. Further, the viability increase in [11] was -2.1% (inactive). Moreover, the RAM network inhibition in test [15] was 0.74% (inactive).

For the molecule `COc1ccccc1NC(=O)N(C1CCCC1)C1CCN(C(C)=O)CC1`, the viability is 77.5% in test [1]; 77.5% (inactive) in [3]; 112% (inactive) in [4]; 88.3% (inactive) in [5]; 87.6% in test [6] (setting [16]); 88.3% in [6] (setting [17]). Further, the figures for the viability in test [12] and in test [13] were 92.4% (inactive) and 94.7% (inactive), respectively. Also, in test [2], the Her2 level was 89.5% (inactive). Further, the differential viability (reversal) in [6] (H69AR cells + 2 uM doxorubicin) is 0.61% (inactive). Besides, the inhibition is 0.77% (inactive) in [7], -8.83% (inactive) in test [8] and 0.72% (inactive) in [14]. For the same molecule, the values for the growth inhibition in test [9] and in test [10] were -2.26% (inactive) and -27.4% (inactive), respectively. In addition, in test [11], the viability increase was -2.01% (inactive). In addition, in test [15], the RAM network inhibition is 5% (inactive).

As for `CCN1CCN(C(=O)c2oc(=O)c3ccccc3c2-c2ccc(C)cc2)CC1`, the viability in test [1] was 96%; in [3] it was 96% (inactive); in [4], 98.6% (inactive); in test [5] it was 96.4% (inactive); in test [6] (setting [16]), 101%; in test [6] (setting [17]), 96.4%. Further, the viability is 91.9% (inactive) in [12] and 90.5% (inactive) in [13]. Moreover, the Her2 level in [2] is 102% (inactive). The differential viability (reversal) in [6] (H69AR cells + 2 uM doxorubicin) is -4.83% (inactive). Besides, the inhibition in test [7] is -3.07% (inactive); in test [8], 5.9% (inactive); in test [14] it was 2.07% (inactive). Also, the growth inhibition in test [9] was -1.38% (inactive); in test [10], -6.39% (inactive). In addition, the viability increase in [11] is -3.04% (inactive). The RAM network inhibition in test [15] was 1.85% (inactive).

For the molecule `O=C(NC1CCCC1)C1CCCN(S(=O)(=O)c2cccc3cccnc23)C1` (configuration not stated), the viability in test [1] is 102%; in test [3], 102% (inactive); in test [4], 115% (inactive); in test [5] it was 98.8% (inactive); in test [6] (setting [16]) it was 94.8%; in test [6] (setting [17]), 98.8%. For the same molecule, the figures for the viability in test [12] and in [13] were 100% (inactive) and 99.3% (inactive), respectively. Also, the Her2 level in test [2] is 116% (inactive). Also, the differential viability (reversal) in test [6] (H69AR cells + 2 uM doxorubicin) is 3.92% (inactive). In addition, the inhibition in test [7] was -5.07% (inactive); in [8], 4.33% (inactive); in [14], 0.7% (inactive). Also, the values for the growth inhibition in test [9] and in test [10] were -9.46% (inactive) and 1.54% (inactive), respectively. Further, the viability increase in test [11] is -1.04% (inactive). For the same molecule, in test [15], the RAM network inhibition is 5.53% (inactive).
